Bioassay records (PubChem)
aSyn yeast inh: rescues yeast growth from alpha-synuclein toxicity; Yeast expressing alpha-synuclein, growth rescue, BacTiter-Glo, 24 h; Potency, µM (highest dose often 46.1 µM), actives largely listed as activators; actives 0.14% (n = 370,000); AID 652106; also: nearly all actives have a fitted effect of over 65% in size
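Readout is rescue of growth in alpha-synuclein-expressing yeast, so inhibitors of toxicity appear as activators. Growth after 24 hr at 30 deg C in galactose medium is quantified by luminescence.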
Abeta yeast res: compounds reversing amyloid beta toxicity in yeast; yeast expressing A-beta42, growth rescue, OD600, 48 h; response scale: 0% DMSO, 100% iron-clioquinol control; Potency, µM (series often up to 46.1 µM), actives largely listed as activators; actives 0.063% (n = 410,000); also: nearly all actives have a fitted effect of over 55% in size
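Growth rescue measured by 600 nm absorbance after 48 h yeast culture at 30 C with compound. Values normalized between DMSO and an equimolar ferric chloride plus clioquinol control.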
TDP-43 yeast inh: TDP-43 toxicity inhibition in yeast; TDP-43 expressing yeast growth rescue, BacTiter-Glo, 24 h; Potency, µM (series often up to 46.1 µM), most hits filed as activators; actives 1.8% (n = 410,000); also: nearly all actives have a fitted effect of over 50% in size
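Galactose-induced TDP-43 yeast, OD600=0.02, compound pinned; 24 hr, 30 deg C; BacTiter-Glo luminescence for growth. Inhibitors of TDP-43 toxicity read as activators.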
FUS yeast rescue: suppressors of FUS proteinopathy in yeast; S. cerevisiae FUS-expressing, growth rescue, OD600, 24 h; Potency, µM (highest dose often 76.6 µM), actives largely listed as activators; actives 0.24% (n = 390,000); AID 1347120; also: nearly all actives have a fitted effect of over 55% in size
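Restored growth of FUS-toxic S. cerevisiae, read as 600 nm absorbance after 24 h at 30C in galactose medium (starting OD 0.005). Controls CP55940 and DMSO.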
Hits are given with their value. Compounds with a hit are over-represented: about 2.1% of the library has one in this group of screens. Calls follow the shape of the dose curve; as a rule, active = well fitted curve in the direction sought with a large enough effect; inconclusive = small, poorly fitted or top-dose-only effect, or another doubt; inactive = no such curve, though single readings can be large; an effect the other way counts as inactive or inconclusive.

Screening O=C(c1cnn(-c2ccc(F)cc2)c1-n1cccc1)N1CCN(c2ccccc2)CC1 returned aSyn yeast inh inactive, Abeta yeast res inactive, TDP-43 yeast inh 14.1µM and FUS yeast rescue inactive.
For Cc1cccc(OCC(=O)Nc2ccccc2OCc2cc(=O)n3ccccc3n2)c1 the results were Abeta yeast res inactive, TDP-43 yeast inh inactive and FUS yeast rescue inactive.
For O=C(Nc1cccc([N+](=O)[O-])c1)NC1CCCCN(Cc2cccc(Cl)c2)C1=O (stereo not drawn) the results were FUS yeast rescue inactive.
Screening COc1cccc(NC(=O)c2oc3ccccc3c2NC(=O)c2ccc(F)c(F)c2)c1 returned Abeta yeast res inactive, TDP-43 yeast inh inactive and FUS yeast rescue inactive.
For C#CCSc1nccc(-c2nn(-c3ccc(C)cc3)ccc2=O)n1 the results were aSyn yeast inh inactive, Abeta yeast res inactive, TDP-43 yeast inh inactive and FUS yeast rescue 35.5µM.
For CC1(C(=O)Nc2cccc3ncccc23)CCN1C(=O)Cc1ccc(-c2ccccc2)cc1 (stereo not drawn) the results were aSyn yeast inh inactive, Abeta yeast res inactive, TDP-43 yeast inh 25µM and FUS yeast rescue inconclusive.
For COc1ccc(CNC(=O)c2cnc(N3CCCC3)nc2C)c(OC)c1 the results were Abeta yeast res inactive, TDP-43 yeast inh inactive and FUS yeast rescue inactive.
Screening COc1ccc(C(C)(C)C)cc1NC(=O)COC(=O)c1ccc([N+](=O)[O-])o1 returned aSyn yeast inh inactive, Abeta yeast res inactive, TDP-43 yeast inh inactive and FUS yeast rescue inactive.
N/C(=N\OC(=O)CCC1CCCCC1)c1ccc([N+](=O)[O-])cc1 was read as aSyn yeast inh inactive, Abeta yeast res inactive and TDP-43 yeast inh 20µM.
Screening CCOC(=O)C1=C(C)NC(C)=C(C(=O)OCC)C1c1cccc([N+](=O)[O-])c1 returned aSyn yeast inh inactive, Abeta yeast res inactive, TDP-43 yeast inh 25µM and FUS yeast rescue inactive.
`N#C/C(=C\c1ccccc1[N+](=O)[O-])c1nc(C2CC2)cs1` gave aSyn yeast inh inactive, Abeta yeast res inactive and TDP-43 yeast inh 14µM.
O=C1c2ccsc2SCCN1Cc1ccc(F)cc1 was read as aSyn yeast inh inconclusive, Abeta yeast res inactive, TDP-43 yeast inh inconclusive and FUS yeast rescue inactive.
For Cc1ccc(N(Cc2ccccc2)C(=O)c2cccc(S(=O)(=O)N3CC(C)OC(C)C3)c2)cc1 (stereo not drawn) the results were aSyn yeast inh inactive, Abeta yeast res inactive, TDP-43 yeast inh inactive and FUS yeast rescue 28µM.
For Cc1ccc(C2CCN(C(=S)Nc3cccc(C)c3)C2)cc1 (stereo not drawn) the results were aSyn yeast inh inactive, Abeta yeast res 13µM, TDP-43 yeast inh 22µM and FUS yeast rescue inconclusive.
`O=c1c2ccccc2nc(/C=C/c2cccc3ccccc23)n1-c1ccc(F)cc1F` gave Abeta yeast res inactive, TDP-43 yeast inh inactive and FUS yeast rescue 32µM.
O=C(Cc1ccccc1F)Nc1nc(-c2cccs2)cs1 was read as aSyn yeast inh inactive, Abeta yeast res inactive, TDP-43 yeast inh 12.6µM and FUS yeast rescue inactive.
Screening Cc1cccc(NC(=O)N2CCC(c3nc4ccccc4o3)CC2)c1 returned aSyn yeast inh inactive, Abeta yeast res inactive, TDP-43 yeast inh inactive and FUS yeast rescue inactive.
`Cc1ccc(Cc2c(C3CCCCC3)nc3cc(C)c(Br)c(C)n23)cc1` gave aSyn yeast inh inactive, Abeta yeast res inactive, TDP-43 yeast inh inactive and FUS yeast rescue inactive.
`O=C(NCc1ccccc1Cl)C1CCCN(c2ncnc3onc(-c4ccc(F)cc4)c23)C1` (stereo not drawn) gave Abeta yeast res inactive, TDP-43 yeast inh inconclusive and FUS yeast rescue inconclusive.
For CCCc1cc(=O)oc2cc(OCc3ccc(C(=O)O)cc3)ccc12 the results were aSyn yeast inh inactive, Abeta yeast res inactive, TDP-43 yeast inh 2.5µM and FUS yeast rescue inactive.
O=C(CCSCc1cccc(Cl)c1)NCc1ccc(F)cc1Cl was read as Abeta yeast res inconclusive, TDP-43 yeast inh 22µM and FUS yeast rescue inactive.
For O=C(C1CCCN(c2ncnc3c2nc2n3CCCCC2)C1)N1CCN(c2ccccc2F)CC1 (stereo not drawn) the results were aSyn yeast inh inactive, Abeta yeast res inactive, TDP-43 yeast inh 11.2µM and FUS yeast rescue inactive.
Screening O=C(Oc1cccc2cccnc12)c1ccco1 returned aSyn yeast inh inactive, Abeta yeast res inactive, TDP-43 yeast inh inactive and FUS yeast rescue inactive.
CC(NC(=O)c1ccco1)c1cccc2ccccc12 (stereo not drawn) was read as aSyn yeast inh inactive, Abeta yeast res inactive, TDP-43 yeast inh 20µM and FUS yeast rescue inactive.
COc1ccc(C2=NN3C(=O)c4c(ccc(OC)c4OC)C3C2)cc1 (stereo not drawn) was read as aSyn yeast inh inactive, Abeta yeast res inactive, TDP-43 yeast inh inactive and FUS yeast rescue inactive.
For O=C(O)CCCCCCCCc1cn(CCc2c[nH]c3ccccc23)nn1 the results were aSyn yeast inh inactive, Abeta yeast res inactive, TDP-43 yeast inh 13µM and FUS yeast rescue inactive.
`COc1cccc(CNC(=O)Cn2cccc2C(=O)c2ccccc2)c1` gave Abeta yeast res inactive, TDP-43 yeast inh inactive and FUS yeast rescue inactive.
`COc1ccc(CC(=O)N2CCN(c3cccc(C)c3C)CC2)cc1` gave aSyn yeast inh inactive, Abeta yeast res inactive, TDP-43 yeast inh 11.2µM and FUS yeast rescue inactive.
`COc1ccc(Cl)cc1N(C)c1nc(N2CCN(S(=O)(=O)c3ccc(C)cc3)CC2)c2ccccc2n1` gave aSyn yeast inh inactive.
Screening CCc1ccc(C2=Nn3c(nnc3-c3cccs3)SC2)cc1 returned aSyn yeast inh inactive, Abeta yeast res inactive, TDP-43 yeast inh 11.2µM and FUS yeast rescue inactive.
S=C(NCCCc1cnc[nH]1)NCCCN(Cc1ccc(Cl)cc1)c1ccc(Br)cc1 was read as aSyn yeast inh inactive.
For Cc1ccc(-n2c(C)nc3c(cnn3-c3ccc(C)c(C)c3)c2=O)cc1C the results were aSyn yeast inh inactive, Abeta yeast res inactive, TDP-43 yeast inh inconclusive and FUS yeast rescue inactive.
`COc1cc(/C=C2\C=Cc3ccccc32)cc(OC)c1OC` gave aSyn yeast inh inactive.
Cc1cccc(C)c1NC(=O)C(c1ccccc1)n1c(=O)c(-c2cc3ccccc3[nH]2)nc2ccccc21 (stereo not drawn) was read as aSyn yeast inh inactive, Abeta yeast res inconclusive, TDP-43 yeast inh inconclusive and FUS yeast rescue inactive.
